In publication PMC4336329 (PLoS ONE, 2015):
About 14,000 (4.5%) of roughly 310,000 compounds showed an effect of 50% or more. The effect is printed as a negative number. Only a selection was taken, and strong results are over-represented in it overall.

Each compound was assayed against human ether-à-go-go-related gene (hERG) potassium channel (human, UniProt Q12809) (assay: primary screen, population patch clamp on CHO cells stably expressing hERG; higher = less effect of the substance).
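Further: peak tail current of the secondary pulse compared with the same well before compound.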

Sequence of human ether-à-go-go-related gene (hERG) potassium channel (Q12809 whole entry, looked up): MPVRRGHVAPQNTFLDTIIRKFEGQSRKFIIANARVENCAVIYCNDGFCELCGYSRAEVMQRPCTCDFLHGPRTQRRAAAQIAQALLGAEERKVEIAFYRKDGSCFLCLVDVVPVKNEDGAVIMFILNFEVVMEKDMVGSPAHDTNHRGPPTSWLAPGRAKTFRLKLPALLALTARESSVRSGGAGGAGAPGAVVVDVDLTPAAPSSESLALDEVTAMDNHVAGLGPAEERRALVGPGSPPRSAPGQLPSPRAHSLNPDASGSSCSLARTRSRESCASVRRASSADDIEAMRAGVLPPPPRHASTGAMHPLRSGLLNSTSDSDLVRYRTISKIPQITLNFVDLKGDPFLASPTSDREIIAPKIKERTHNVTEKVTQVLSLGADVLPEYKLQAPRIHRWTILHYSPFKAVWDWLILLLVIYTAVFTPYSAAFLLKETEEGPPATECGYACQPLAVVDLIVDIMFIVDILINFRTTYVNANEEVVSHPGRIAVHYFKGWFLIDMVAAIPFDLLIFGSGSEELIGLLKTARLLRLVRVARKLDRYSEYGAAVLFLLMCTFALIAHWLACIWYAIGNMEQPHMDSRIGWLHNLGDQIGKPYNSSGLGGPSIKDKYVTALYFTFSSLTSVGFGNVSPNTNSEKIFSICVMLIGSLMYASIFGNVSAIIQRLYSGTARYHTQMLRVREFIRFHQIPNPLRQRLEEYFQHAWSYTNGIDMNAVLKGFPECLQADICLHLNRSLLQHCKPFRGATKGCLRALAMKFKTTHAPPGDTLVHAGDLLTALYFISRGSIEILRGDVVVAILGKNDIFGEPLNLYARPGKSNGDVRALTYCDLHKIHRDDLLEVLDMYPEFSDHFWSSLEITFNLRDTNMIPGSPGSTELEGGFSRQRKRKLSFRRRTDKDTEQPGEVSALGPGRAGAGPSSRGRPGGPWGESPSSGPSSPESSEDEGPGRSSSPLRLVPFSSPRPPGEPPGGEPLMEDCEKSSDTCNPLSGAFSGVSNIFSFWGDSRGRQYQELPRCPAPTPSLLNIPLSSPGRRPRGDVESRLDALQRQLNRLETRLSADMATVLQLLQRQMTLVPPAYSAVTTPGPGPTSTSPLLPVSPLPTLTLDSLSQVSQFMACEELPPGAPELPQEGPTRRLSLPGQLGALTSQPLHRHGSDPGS

In order of rising “hERG current change (%, negative = inhibition) at 10uM” value:
1. Cc1ccc(CNC(=O)CSc2nc3c(sc4ccccc43)c(=O)n2CCCN2CCCC2)cc1  -82.8%
2. O=C(CSc1nc2c(sc3ccccc32)c(=O)n1CCCN1CCCC1)NCc1ccccc1  -80.8%
3. C=CCN(C(=O)CSc1nc2c(sc3ccccc32)c(=O)n1CCN(CC)CC)c1ccccc1  -77.4%
4. O=C(CSc1nc2c(sc3ccccc32)c(=O)n1CCCN1CCCC1)NCc1ccco1  -73%
5. CCN(CC)CCn1c(SCC(=O)NCc2ccco2)nc2c(sc3ccccc32)c1=O  -68.2%
6. O=C1CC(c2ccc(F)cc2)CC(O)=C1C=NCCN1CCN(C(=O)Nc2ccccc2)CC1 (centres unmarked)  -67.8%
7. Cc1ccc(NC(=O)CN2CCN(CCN=CC3=C(O)CC(c4ccccc4)CC3=O)CC2)cc1 (centres unmarked)  -67.4%
8. C=CCNC(=S)N1CCN(CCN=CC2=C(O)CC(c3ccc(Cl)cc3)CC2=O)CC1 (centres unmarked)  -66.4%
9. O=C1CC(c2ccccc2)CC(O)=C1C=NCCN1CCN(C(=O)Nc2ccccc2)CC1 (centres unmarked)  -64.4%
10. Cc1ccc(Cl)cc1NC(=O)c1ccccc1OCC(=O)N1CCOCC1  -63.6%
11. O=C(CSc1nc2c(sc3ccccc32)c(=O)n1CCCN1CCCC1)NCC1CCCO1 (centres unmarked)  -61.6%
12. CCCCCCc1cc2cc(C(N)=O)c(=N)oc2cc1O  -59.8%
13. Cc1ccc(C2CC(=O)C(C=NCCN3CCN(C(=S)Nc4ccc(F)cc4)CC3)=C(O)C2)cc1 (centres unmarked)  -58.6%
14. CCN(CC)c1ccc2cc(C(N)=O)c(=N)oc2c1  -58.5%
15. CC(=O)N1CCN(C(=O)COc2ccccc2C(=O)Nc2ccccc2)CC1  -53.2%
16. Cc1cc(NC(=O)c2ccc(Cl)cc2)cc(C)c1OCC(=O)N1CCOCC1  -52.4%
17. C=CCNC(=S)N1CCN(CCN=CC2=C(O)CC(c3cccs3)CC2=O)CC1 (centres unmarked)  -49.1%
18. COc1ccc(NC(=S)N2CCN(CCN=CC3=C(O)CC(c4ccccc4)CC3=O)CC2)cc1 (centres unmarked)  -45.7%
19. Cc1ccc(NC(=O)CN2CCN(CCN=CC3=C(O)CC(c4ccc(C)cc4)CC3=O)CC2)cc1 (centres unmarked)  -45.3%
20. O=C1CC(c2ccccc2)CC(O)=C1C=NCCN1CCN(C(=S)Nc2cccc(Cl)c2)CC1 (centres unmarked)  -39.4%
21. COc1ccc(C2CC(=O)C(C=NCCN3CCN(C(=S)Nc4ccccc4)CC3)=C(O)C2)cc1 (centres unmarked)  -32.8%
22. CCN(CC)CCn1c(SCC(=O)NCc2ccccc2)nc2c(sc3ccccc32)c1=O  -29.3%
23. CCOCCCn1c(SCC(=O)NCc2ccco2)nc2c(sc3ccccc32)c1=O  -27.6%
24. Cc1ccc(C2CC(=O)C(C=NCCN3CCN(C(=S)Nc4ccccc4)CC3)=C(O)C2)cc1 (centres unmarked)  -26.4%
25. CC1(C)COC(/C=C/c2ccc([N+](=O)[O-])cc2)=N1  -26.1%
26. O=C1[C@@H]2Cc3c([nH]c4ccccc34)C(c3ccc([N+](=O)[O-])cc3)N2C(=O)CN1C1CC1 (some centres unmarked)  -25.2%
27. COC(=O)/C(=C/N(C)C)C(=O)N1CCN(c2ccc(Cl)c(Cl)c2)CC1  -25%
28. CCCCOc1ccc(C(=O)Nc2cc(C)c(OCC(=O)N3CCOCC3)c(C)c2)cc1  -24.8%
29. CCN(CC)c1ccc2cc(C(=O)NCc3ccc(F)cc3)c(=N)oc2c1  -23.4%
30. CC(OC(=O)Cc1c(F)cccc1Cl)C(=O)NC1(C#N)CCCCC1 (centres unmarked)  -22.4%
31. CCOC(=O)c1ccc(NC(=S)N2CCN(CCN=CC3=C(O)CC(c4ccccc4)CC3=O)CC2)cc1 (centres unmarked)  -19.9%
32. Cc1c(Cl)cccc1NC(=O)CN1CCN(CCN=CC2=C(O)CC(c3ccccc3)CC2=O)CC1 (centres unmarked)  -19.9%
33. O=C(CSc1nc2c(sc3ccccc32)c(=O)n1CCO)NCc1ccco1  -18.2%
34. CCCCn1c(SCC(=O)NCc2ccco2)nc2c(sc3ccccc32)c1=O  -16.8%
35. O=C(c1ccc(CS(=O)Cc2cccc(Cl)c2)o1)N1CCN(C2CCCCC2)CC1 (centres unmarked)  -16.5%
36. CC(=O)N1CCN(CCN=CC2=C(O)CC(c3ccc(Cl)cc3)CC2=O)CC1 (centres unmarked)  -15.7%
37. O=C(CSc1nc2c(sc3ccccc32)c(=O)n1CCCN1CCOCC1)NCC1CCCO1 (centres unmarked)  -14.3%
38. O=C(Nc1cccc(Cl)c1Cl)c1ccccc1OCC(=O)N1CCOCC1  -13.5%
39. CC(NC(=O)c1nn(C)c2c1CS(=O)(=O)c1ccccc1-2)c1ccccc1 (centres unmarked)  -13.1%
40. CCOC(=O)Cc1csc(NC(=O)c2cccc(Cl)c2)n1  -13%
41. Cc1ccc(C(=O)Nc2cc(C)c(OCC(=O)N3CCOCC3)c(C)c2)cc1  -11.3%
42. O=C(COC(=O)C1(c2ccccc2F)CCCC1)Nc1ncc(C(F)(F)F)cc1Cl  -10.1%
43. CN(Cc1cc2ccccc2[nH]c1=O)C(=O)COc1ccccc1  -8.32%
44. O=C(CSc1nc2c(sc3ccccc32)c(=O)n1CCc1ccccc1)NCc1ccco1  -8.32%
45. COC(=O)c1ccc(COC(=O)C2CCN(S(=O)(=O)c3c(Cl)cccc3Cl)CC2)o1  -7.62%
46. CCCCCCc1cc2cc(C(=O)NC)c(=N)oc2cc1O  -7.38%
47. Cc1cccc(NC(=O)c2ccccc2OCC(=O)N2CCOCC2)c1C  -6.62%
48. Cc1c(C(=O)NCCSCc2ccco2)cccc1[N+](=O)[O-]  -5.94%
49. COc1cccc(OC)c1C(=O)NNS(=O)(=O)c1ccc2ccccc2c1  -5.2%
50. Cc1cc(C)nc(N/C(=N\S(=O)(=O)Cc2ccccc2)Nc2cccc(Cl)c2C)n1  -3.72%
51. O=C(CSc1nc2c(sc3ccccc32)c(=O)n1CCO)NCC1CCCO1 (centres unmarked)  -3.42%
52. COc1ccccc1C(=O)Nc1ccc(OCC(=O)N2CCCCC2)cc1  -2.87%
53. CSc1ccc(Cl)c(C(=O)Nc2ccc(N3CCOCC3)cc2)c1  -1.67%
54. OC(COc1ccccc1)Cn1cc(Br)cn1 (centres unmarked)  0.0411%
55. COc1ccc(N2C(=O)C3C(C2=O)C3(c2ccccc2)c2ccccc2)cc1 (centres unmarked)  0.0654%
56. O=C(Nc1cc2c(cc1Br)OCCO2)c1cccnc1  1.58%
57. N#CC(C#N)=Cc1cc2ccccc2nc1N1CCCCC1  2.22%
58. CCN(CC)c1ccc(NC(=O)COC(=O)COc2ccccc2[N+](=O)[O-])cc1  3.42%
59. Cn1cc(Br)c(C(=O)NNC(=O)Cc2ccc(Cl)cc2)n1  3.6%
60. O=C1CC(c2ccc(F)cc2)CC(O)=C1C=NCCN1CCNCC1 (centres unmarked)  6.09%
61. O=S(=O)(NCc1ccccc1)NCc1ccccc1F  7.69%
62. CC1(C)CN(c2cccc(Br)c2)C1=O  7.96%
63. COCCN1C(=O)C(=O)/C(=C(/O)c2ccc(S(=O)(=O)N3CCCCC3)cc2)C1c1ccc(OC)c(OC)c1 (centres unmarked)  8.21%
64. COc1ccc(C(=O)Nc2ncccc2C)cc1S(=O)(=O)N1CCCc2ccccc21  9.01%
65. CCN(CC)c1ccc2cc(C(N)=O)c(=O)oc2c1  9.31%
66. COc1cc2nc(C3CCC3)n(NC(=O)C(OC(C)=O)c3ccccc3)c(=O)c2cc1OC (centres unmarked)  9.45%
67. CC(=O)c1ccc(NC(=O)COc2ccccc2C(=O)Nc2ccccc2)cc1  9.66%
68. COCCn1c(SCC(=O)Nc2cc(C)on2)nc2c(c1=O)SC(C)C2 (centres unmarked)  10.5%
69. CCc1ccccc1N(CC(=O)N1CCCCC1)S(=O)(=O)c1ccccc1  10.6%
70. CCc1nc(Nc2ccccc2OC)c2oc3ccccc3c2n1.Cl  12.5%
71. Cc1ccc(CNC(=O)c2ccccc2NS(=O)(=O)c2ccc(Cl)nc2)cc1  12.6%
72. CN(C[C@H](Cc1ccccc1)N(C[C@H](Cc1ccccc1)N(CC1(c2ccccc2)CC1)N=O)N=O)N=O.[Na+]  12.8%
73. CC1(c2nnc(-c3ccc(Cl)cc3)o2)CC(c2cccc(Cl)c2)=NO1 (centres unmarked)  13.7%
74. Cc1ccc(-n2c(SCC(=O)NCc3ccco3)nc3c(sc4ccccc43)c2=O)cc1  14.8%
75. Fc1c(F)c(C(F)(F)F)c(F)c(F)c1N/N=C\c1cccs1  15.5%
76. ON1C2CCCCC2N(O)C1c1ccccc1F (centres unmarked)  16.7%
77. Cc1cc(NC(=O)Nc2ccc(Cl)cc2)n(C(C)(C)C)n1  17.7%
78. COc1ccc(C(CNC(=O)c2cc(C)on2)N(C)C)cc1 (centres unmarked)  22.1%
79. CSc1nc(Cc2ccccc2)nc2ccccc12  22.9%
80. O=C(O)CC(SCC(=O)Nc1ccccc1)C(=O)O (centres unmarked)  23%
81. Cc1c(C)n(CC(O)CNc2ccccc2)c2ccccc12.O=C(O)C(=O)O (centres unmarked)  23.1%
82. CCCCCCc1cc2cc(C(=O)OCC)c(=O)oc2cc1O  23.3%
83. CCN(CC)CCn1c(SCC(=O)NCCC2=CCCCC2)nc2c(sc3ccccc32)c1=O  35.5%
